We go through 46 compounds from PubChem BioAssay AID2685 (National Center for Advancing Translational Sciences (NCATS), 2010).

Screen size: about 320,000 compounds; about 2,100 (0.66%) were called active. About 53% were inconclusive and are not listed. This is one part of a sample in which actives are shown more often than they occur. Calls follow the shape of the dose curve; as a rule, active = well fitted inhibition curve with a large enough effect in the signal ratio, with a control signal flat (not every such curve was filed as active); inconclusive = small, poorly fitted or top-dose-only effect, or effect the other way, or a change in a side signal; inactive = flat fitted curve, though single readings scatter; the % refers to the signal ratio.
Potency is read from the fitted curve at half-maximal effect.

A short description of the test: qHTS Assay for Lipid Storage Modulators in Drosophila S3 Cells.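 As to cell number change: cells counted by Cell Tracker Red CMTPX staining in the red channel.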 As to lipid storage change, negative = inhibition: % is scaled to controls: 0 for no effect and ±100 for the full control effect. The conditions noted are these: BODIPY lipid droplet fluorescence, 18-24 h, cells fed with added oleic acid; cell number change: measured here: cell count max response; series mostly up to 46.1 µM; lipid storage change, negative = inhibition: at the top concentration. The gist of the method: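 Drosophila S3 cells loaded with oleic acid (400 uM, as added) and compounds at several concentrations; lipid droplets imaged by 488-nm laser-scanning cytometry, 500–530 nm intensity and object ratio to cell channel. Percent activity normalized to 20 uM Triacsin C.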
Take `Cc1ccccc1NC(=O)c1onc2c1CCCC2`: the Potency is 25.9 µM (active).
Consider `COc1ccc(S(=O)(=O)NCC2CCCO2)cc1C(=O)O` (stereo not drawn), for which the “lipid storage change, negative = inhibition” value was -1.07% (inactive) and the cell number change is 10.7%.
For `CCOC(=O)N1CCN(S(=O)(=O)N2CCCC(C(=O)NCCc3ccc(OC)c(OC)c3)C2)CC1` (stereo not drawn), in that order: -9.88% (inactive) and -20.2%.
Turning to `CCN(CC)C(=O)CSc1nc(C)cc(-c2cccs2)c1C#N`, the “lipid storage change, negative = inhibition” value was -8.02% (inactive) and the cell number change came to -17.5%.
Regarding `CCN1CCN(C(=S)Nc2ccc(C(C)=O)cc2)CC1`, the “lipid storage change, negative = inhibition” value is 9.37% (inactive).
Consider `Cc1cc(=O)oc2cc(OCC(=O)NCCCN3CCCC3=O)c(Cl)cc12`, for which the call was inactive and the cell number change was -17.4%.
Regarding `COC(=O)CON1C(=O)c2ccccc2C1=O`, the Potency is 25.9 µM (active) and the cell number change was found to be -16.7%.
In the case of `O=C(Nc1ncccn1)c1ccc([N+](=O)[O-])o1`, the “lipid storage change, negative = inhibition” value was -14.6% (inactive) and the cell number change stood at -11.9%.
Consider `CCc1ccccc1Nc1nc(N)nc(COC(=O)CCS(=O)(=O)c2ccccc2)n1`, for which the “lipid storage change, negative = inhibition” value is 28.2% (inactive).
In the case of `COc1ccc(CCNC(=O)C2CCN(C(=O)c3ccc(OC)c(OC)c3)CC2)cc1`, the compound was classed as inactive.
For `COc1ccc(OC)c(CCNC(=O)CCCc2nnc3n(C)c(=O)c4sccc4n23)c1`, the Potency is 7.31 µM (active) and the cell number change is -24.6%.
In the case of `COc1ccccc1COC(=O)c1ccc(S(=O)(=O)N2CCOCC2)cc1`, the outcome was inactive and the cell number change is -3.67%.
As for `O=c1c(Cl)c(Cl)cnn1Cc1ccccc1Cl`, the Potency was 14.6 µM (active) and the cell number change amounted to -22.7%.
As to `COCCCN(C(=O)c1ccccc1F)c1nc(-c2ccc(OC)cc2)cs1`, the call was inactive and the cell number change was found to be 7.94%.
`Cc1cccc(-c2nnc(SCC(=O)O)n2Cc2ccccc2)c1`: the “lipid storage change, negative = inhibition” value is 6.73% (inactive) and the cell number change was -0.739%.
Take `COc1ccc(C(=O)/C=C/Nc2ccc(S(=O)(=O)Nc3cc(OC)nc(OC)n3)cc2)c(OC)c1`: the Potency was 29.1 µM (active) and the cell number change is 34.2%.
With `O=C(CN1CCC(NC(=O)c2ccccc2F)CC1)NCc1ccc(F)cc1`, the Potency is 20.6 µM (active) and the cell number change is -14.5%.
For `COc1nc(OC)nc(N2CCC(C(=O)Nc3cccc4ccccc34)CC2)n1`, the “lipid storage change, negative = inhibition” value was 14.5% (inactive) and the cell number change is -0.422%.
In the case of `C/C(CC(=O)Nc1cccc(Cl)c1C)=N\NC(=O)Cc1csc(N)n1`, the “lipid storage change, negative = inhibition” value is -3.2% (inactive) and the cell number change is 22%.
With `CCCc1nnc(NC(=O)CSc2nc3ccccc3[nH]2)s1`, the “lipid storage change, negative = inhibition” value was 3.54% (inactive) and the cell number change was -1.76%.
For `CCCCCCNC(=O)c1cc(-c2ccco2)nc2ccccc12`, the “lipid storage change, negative = inhibition” value is 0.701% (inactive) and the cell number change is -17.2%.
As to `O=C(NCc1ccccc1)C1C2C=CC3(CN(Cc4cccnc4)C(=O)C13)O2` (stereo not drawn), the “lipid storage change, negative = inhibition” value was -17.4% (inactive) and the cell number change was -20%.
As to `Cc1cc(=O)oc2c(C)c(OC(C)C(=O)N3CC[C@@]4(O)CCCC[C@H]4C3)ccc12` (stereo partly drawn), the Potency is 0.731 µM (active) and the cell number change was -0.971%.
`O=C(CN1C(=O)/C(=C/c2ccccc2)SC1=S)NC1CCS(=O)(=O)C1` (stereo not drawn): the call was inactive.
For the compound `COC(=O)Cn1c(=NC(=O)c2cc(OC)cc(OC)c2)sc2cc(OC)ccc21`, the “lipid storage change, negative = inhibition” value was -18.2% (inactive) and the cell number change stood at -0.279%.
Consider `COc1ccc2nc(NNC(=O)c3cc(=O)c4ccccc4o3)sc2c1`, for which the Potency is 5.17 µM (active) and the cell number change was 1.29%.
For `COc1ccccc1-n1c(SCC(=O)N2CCOCC2)nc(O)c(Cc2ccccc2)c1=O`, the Potency was 13 µM (active) and the cell number change was -8.86%.
Consider `Cc1ccc(CCNC(=O)C2CCCN(S(=O)(=O)N3CC(C)CC(C)C3)C2)cc1` (stereo not drawn), for which the “lipid storage change, negative = inhibition” value was -23.2% (inactive) and the cell number change came to -24.2%.
The like results for `CCCn1cc2c(c1-c1ccc(C)cc1)c(=O)n(C)c(=O)n2C` were, in that order, -9.64% (inactive) and 4.81%.
For the compound `Cc1cc(C)cc(-n2ccn(CC(=O)NCCc3ccccc3)c(=O)c2=O)c1`, the call was inactive and the cell number change was found to be -3.95%.
In the case of `CC(=O)N1CCc2c(sc(NC(=O)Cc3ccc(F)cc3)c2C#N)C1`, the “lipid storage change, negative = inhibition” value was 3.42% (inactive) and the cell number change was determined as 7.34%.
The like results for `CN(CCCNC(=O)CSc1cc(=O)n(C)c2ccc(Cl)cc12)Cc1ccccc1` were, in that order, 1.37% (inactive) and -6.41%.
For `NC(=O)C1CCN(C(=O)CSc2nc3ccccc3o2)CC1`, the outcome was inactive.
Regarding `CN1C(=S)SC(C)(NO)C1(C)C` (stereo not drawn), the Potency is 5.17 µM (active) and the cell number change stood at -11.6%.
With `CCCCCCSc1ccc([C@@H]2[C@H]3C(=O)N(CC)C(=O)[C@H]3[C@]3(C(=O)OC)CCCN23)cc1`, the Potency was 0.517 µM (active).
In the case of `S=C1NCN(C2CCCCC2)CN1Cc1ccccc1`, the “lipid storage change, negative = inhibition” value was 5.67% (inactive) and the cell number change worked out at 2.76%.
Regarding `O=C(COC(=O)CCc1c[nH]c2ccccc12)Nc1cc([N+](=O)[O-])ccc1Cl`, the “lipid storage change, negative = inhibition” value is 9.58% (inactive) and the cell number change is 17.2%.
In the case of `COc1ccc(N2CCN(CC(=O)Nc3cc(C)on3)CC2)cc1`, the “lipid storage change, negative = inhibition” value was 7.12% (inactive) and the cell number change turned out to be 7.54%.
Turning to `CCCNC(=O)Nc1nc(CC(=O)OCC)cs1`, the “lipid storage change, negative = inhibition” value is -0.813% (inactive) and the cell number change is -16.9%.
Consider `CCOc1ccc(S(=O)(=O)NC2CCCCCC2)cc1`, for which the compound was classed as inactive and the cell number change amounted to 1.37%.
`COc1ccc(N2C(=O)C(CC(=O)Nc3ccccc3)N(CCc3ccc(OC)c(OC)c3)C2=O)cc1` (stereo not drawn): the “lipid storage change, negative = inhibition” value was 0.805% (inactive) and the cell number change was 0.202%.
For `Cc1ccc(N(C(=O)Cc2cccs2)C(C(=O)NC2CCCCC2)c2ccccn2)cc1C` (stereo not drawn), in that order: -10.6% (inactive) and 4.06%.
With `O=C(Oc1ccc(/C=N/O)cc1)c1ccccc1Cl`, the “lipid storage change, negative = inhibition” value is 14.4% (inactive) and the cell number change was determined as -11.5%.
As for `N/C(=N\OC(=O)/C=C/c1ccccc1)c1ccccn1`, the “lipid storage change, negative = inhibition” value was 2.94% (inactive).
As for `CN(CCCCOc1ccc(F)cc1)Cc1ccccc1`, the “lipid storage change, negative = inhibition” value is 13.9% (inactive) and the cell number change was found to be 9.09%.
On to `CCOC(=O)CSc1nc2c(c(=O)n1-c1ccc(OC)cc1)SCC2`, for which the “lipid storage change, negative = inhibition” value is 11.4% (inactive).
